Rows were chosen to be rich in hits. Some 19% of all compounds tested hit in one or more screens of this group.
TDP1 cell CPT = growth inhibition of DT40 Tdp1-/-;hTDP1 cells with camptothecin (screen for TDP1 inhibitors) | Potency, µM (top dose mostly 46.2 µM), for the others: at the highest dose activity change, negative = growth inhibition, actives largely listed as inhibitors | chicken DT40 Tdp1-/-;hTDP1 cells + 20 nM CPT, ATP luminescence, 48 h | hit rate 12% among 420,000; also: potency is read from the fitted curve at half-maximal effect; nearly all actives have a fitted effect of over 55% in size
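Chicken DT40 Tdp1-/- cells complemented with human TDP1, 400 cells/well, exposed to compounds plus 20 nM camptothecin for at least 48 h at 37 C; viability read as ATP content by CellTiter-Glo luminescence.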
HT1080 IDH1KD tx = kills HT-1080 cells with IDH1 knockdown; hit rate 2% among 360,000; Potency, µM (doses to about 46.1 µM), without a hit: at the highest dose activity, negative = toxicity, actives largely listed as cytotoxic; HT-1080 IDH1 knockdown viability, ATP luminescence, 48 h; AID 686971;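 also: potency is read from the fitted curve at half-maximal effect; 0% = DMSO wells and -100% = cell-free medium wells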
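% activity derives from luminescence (CellTiter-Glo), normalised to DMSO and no-cell wells. HT-1080-IDH1KD cells, 750/well, had 48 h compound exposure at 37 °C.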
HT1080-NT tox = kills 2HG-producing HT-1080-NT fibrosarcoma cells; Potency, µM (top dose mostly 46.1 µM), for inactives: top-dose activity, negative = less viability, hits mostly cytotoxic; AID 686970; hit rate 1.6% among 360,000; HT-1080-NT fibrosarcoma viability, CellTiter-Glo ATP luminescence, 48 h;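 also: NT is the 2HG producing partner of a matched IDH1 knockdown line; potency is read from the fitted curve at half-maximal effect; 0% = DMSO-treated cells and -100% = media-only wells without cells; nearly all actives have a fitted effect of over 55% in size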
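Fibrosarcoma NT cells, 750 per well in 5% FBS RPMI, were exposed to compound for 48 hours. Viability: CellTiter-Glo luminescence.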
ELG1 DNA repair = ELG1-dependent DNA repair inhibition | Potency, µM (doses to about 46.1 µM), for the others: top-dose activity change, negative = inhibition, most hits filed as inhibitors | AID 504467 | hit rate 2.3% among 330,000 | HEK293T ELG1-luciferase reporter, luminescence, 16 h; DNA damage induced by 5-fluorouridine; also: potency is read from the fitted curve at half-maximal effect; nearly all actives have a fitted effect of over 55% in size
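HEK293T cells expressing luciferase-tagged ELG1 (2,000/well) received 5-Fluorouridine plus compound or DMSO for 16 hr at 37 °C. Luciferase was read by ONE-Glo luminescence after 30 min at room temperature.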
IL1B secr inh = inflammasome signaling inhibition, IL-1 beta readout; THP-1 LPS/ATP IL-1B secretion, AlphaLISA, 16 h; hits give low values; activity change, % at 57.5 µM; hit rate 4.7% among 360,000; AID 743279; in the data active = activity change below about -50%; inconclusive = mostly about -30% to -49%
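THP-1 cells pretreated 1 hr with compounds (up to 57.5 uM final), then stimulated with LPS (250 ng/mL final) plus ATP (1.25 mM final); secreted IL-1B measured by AlphaLISA after 16 hr, decreased signal indicating inhibition.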
DT40 TDP1 no CPT = qHTS for Inhibitors of human tyrosyl-DNA phosphodiesterase 1 (TDP1): qHTS in cells in absence of CPT | DT40 Tdp1-/- hTDP1 cells, no CPT, ATP luminescence, 48 h | Potency, µM (series often up to 46.2 µM), without a hit: top-dose activity change, negative = growth inhibition, actives largely listed as inhibitors | hit rate 15% among 420,000 | AID 686978, 2013; also: potency is read from the fitted curve at half-maximal effect; nearly all actives have a fitted effect of over 55% in size
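Camptothecin absent (DMSO only). Human TDP1-complemented DT40 knockout cells, 400 cells/well, 37 °C for minimum 48 hr; ATP measured via CellTiter-Glo, 30 min dark incubation, luminescence.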
* marks the source's active call; other numbers are inactive results; i = inactive; ? = inconclusive; · = not tested or not shown; [ ] = another dose, or the depositor's remark. Unless noted, calls follow the shape of the dose curve; as a rule, active = well fitted curve in the direction sought with a large enough effect; inconclusive = small, poorly fitted or top-dose-only effect, or another doubt; inactive = no such curve, though single readings can be large; an effect the other way counts as inactive or inconclusive. Unless noted, % is scaled to controls: 0 for no effect and ±100 for the full control effect.

SMILES | TDP1 cell CPT | HT1080 IDH1KD tx | HT1080-NT tox | ELG1 DNA repair | IL1B secr inh | DT40 TDP1 no CPT
CCN1CCc2c(sc(NC(=O)C3CCCCC3)c2C(=O)OC)C1 | 26µM* | -13% | -6% | 0% | -8 | ?
COc1ccc(-c2c(C)oc3ccc(C)cc23)cc1 | -29% | -12% | 1% | -2% | 25 | 0%
COc1ccc(CNC(=O)C(C)N(Cc2ccco2)C(=O)c2snc(C(N)=O)c2N)cc1 (centres undefined) | -27% | 2% | 1% | 0% | 4 | 1%
COC(=O)c1c2c(nc3ccccc13)CCC2 | -20% | 0% | -7% | 11% | 22 | ?
CCSC1=C(C#N)C2(CCCC2)C(C#N)=C(N)N1 | 7.3µM* | -2% | -4% | ? | -17 | 16µM*
COc1cccc2sc(N3CCN(C(=O)CCS(=O)(=O)c4ccc(F)cc4)CC3)nc12 | 5.8µM* | · | · | · | · | 7.3µM*
COc1ccccc1NC(=O)C(C)OC(=O)C1CCC(C(C)(C)C)CC1 (centres undefined) | ? | -14% | -22% | ? | 20 | ?
COC(=O)c1ccc2nc(-c3cccc(Cl)c3)c(Cc3cccc(F)c3)n2c1 | 16µM* | 2% | 7% | · | 0 | 9.2µM*
O=C(CCCSc1nc2ccccc2[nH]1)N1CCN(c2ccc([N+](=O)[O-])cc2)CC1 | 10µM* | 3% | 7% | ? | -24 | 8.2µM*
C=CCNC(=O)c1oc2ccc(S(=O)(=O)N3CCCCC3)cc2c1C | -19% | -14% | 0% | -14% | 10 | -26%
O=C(NCCC1=CCCCC1)C1CCN(S(=O)(=O)N2CCCC2)CC1 | ? | 0% | -7% | -4% | 33 | ?
CCN1C(=O)/C(=C/C=C2/SCCN2C)SC1=S | ? | 11% | 14% | ? | ? | 13µM*
O=C(N/N=C/c1ccccc1F)c1cccc2ccccc12 | ? | 6% | 2% | 29% | 37 | ?
Cc1sc2nc(CN(Cc3cccs3)C(=O)C3CC3)[nH]c(=O)c2c1C | 16µM* | -1% | -1% | ? | -15 | 9.2µM*
Cc1ccc(Cl)cc1-n1nnc(-c2nc(-c3ccc4c(c3)OCO4)no2)c1C | ? | · | · | · | · | 21µM*
O=C(c1ccncc1)N1CCC2(CC1)CN(c1ccc(-c3ccccc3)cc1)C2 | ? | · | · | · | · | 7.3µM*
COc1ccc(S(=O)(=O)NCc2ccc(C(=O)NCCN(C)Cc3ccccc3)cc2)cc1 | 18µM* | -15% | -28% | · | -20 | 21µM*
CCc1ccc(CNC(=O)c2ccc(CSc3nc4ccncc4n3Cc3ccccc3)cc2)cc1 | 16µM* | · | · | · | · | 23µM*
[N-]=[N+]=CC(=O)CNC(=O)[C@@H](Cc1ccccc1)N1C(=O)c2ccccc2C1=O | -17% | 2% | 8% | -1% | 3 | -23%
O=C1C(Cc2ccccc2)Nc2ncnc(N3CCN(c4ccccc4)CC3)c2N1Cc1ccc(Cl)cc1 (centres undefined) | ? | -8% | -10% | -3% | -56* | 18µM*
COc1cccc(OCC(O)CN2CCC(CN3C(=O)c4cccc5cccc(c45)C3=O)CC2)c1 (centres undefined) | 8.2µM* | 23µM* | 18µM* | ? | -97* | 7.3µM*
COc1ccc(CCNC(=O)CN2C(=O)C(=O)N(C3CCCC3)C2=O)cc1OC | -9% | 2% | 1% | 14% | 2 | 12%
Cc1cc(N2CCN(C)CC2)nc2ccc(NC(=O)CCC(=O)NCCc3ccc(Cl)cc3)cc12 | 7% | 27% | 3% | -4% | 38 | ?
O=C1CSC(=S)N1Cc1cccs1 | ? | 1% | 18% | · | -8 | 18µM*
Cc1ccc(-c2[nH]c3c(c2-c2c(-n4cccc4)n(C)c(=O)[nH]c2=O)c(=O)[nH]c(=O)n3C)cc1 | 3% | · | · | · | · | -22%
SMILES | TDP1 cell CPT | HT1080 IDH1KD tx | HT1080-NT tox | ELG1 DNA repair | IL1B secr inh | DT40 TDP1 no CPT
COc1ccc2c(c1)c1ncn(CCN3CCNCC3)c(=O)c1n2C | -28% | -8% | 6% | 2% | -1 | -28%
COc1cc(-c2nc3cnccn3c2Nc2ccc(C(C)C)cc2)ccc1O | 9.2µM* | ? | ? | ? | -81* | 8.2µM*
CCCN(CCC)Cc1cc(=O)oc2cc(OC)ccc12 | ? | -10% | -14% | · | 0 | ?
S=C(NCc1cccnc1)Nc1cccc2ccccc12 | -23% | 16% | 15% | 3% | 9 | ?
CCOC(=O)N1CCN(CC(=O)Nc2nc3ccccc3s2)CC1 | -18% | -12% | -8% | -23% | 16 | -4%
O=C(CN1C(=O)NC(c2ccccc2)(c2ccccc2)C1=O)NCC(=O)Nc1ccc(F)cc1 | ? | 0% | -8% | 0% | -17 | -28%
O=CN/N=C/c1c(O)ccc2ccccc12 | 7.3µM* | ? | -24% | 21µM* | 245 | 6.5µM*
COc1ccc(C(=O)NCC2(c3ccc(OC)c(OC)c3)CCCC2)cc1OC | ? | -18% | -1% | · | ? | ?
CC(C)OC(=O)/C(=C/c1ccco1)c1ccccc1 | 0% | 0% | 16% | 17% | · | -25%
CCOC(=O)/C(=C\C=C\c1ccccc1)NC(=O)c1ccccc1 | ? | -3% | -2% | 0% | -90* | ?
CCCc1nc2ccc(Cl)cn2c1Cc1ccsc1 | 21µM* | -28% | ? | · | 21 | 13µM*
N#Cc1sc2nccc(Nc3ccccc3)c2c1N | ? | -23% | -24% | · | 93 | 2.1µM*
Cc1ccc(NC(=O)c2ccc(-c3cccc(Cl)c3C)o2)cc1 | -23% | · | · | · | · | ?
CCOc1ccc(/C=C/c2nc(C#N)c(N3CCC(C)CC3)o2)cc1 | 10µM* | · | · | · | · | 13µM*
O=S(=O)(c1cccc2ccccc12)N1CCC2CC1c1cc(-c3ccc(F)cc3)ccc12 (centres undefined) | ? | 9% | -1% | · | 30 | ?
Cc1cc(C)cc(OCC(=O)N(Cc2ccco2)Cc2ccccc2Cl)c1 | 21µM* | · | · | · | · | 21µM*
CCS(=O)(=O)N1Cc2cc(C(=O)NCCOC)nc(-c3cccc(-c4ccncc4)c3)c2[C@@H]1CCO | -14% | 14% | 3% | · | 24 | -13%
COc1ccccc1NS(=O)(=O)c1cc(C(=O)N2CC(C)CC(C)C2)ccc1C (centres undefined) | ? | -13% | -7% | -24% | 7 | 21µM*
O=C(Nc1cccc(F)c1)/C(=C/c1ccco1)NC(=O)c1ccco1 | -14% | -2% | -2% | 7% | 7 | 2%
